The record followed here is PubChem BioAssay AID2283162 (EPA ToxCast).

Records with an inconclusive call do not appear. The source made the active and inactive calls. The calls were made as follows: active = hit-call score of the fitted dose curve at least 0.9, where 1 is the maximum; inconclusive = response in the unintended direction; inactive = score below 0.9.

Sequence of human Insulin-like Growth Factor 1 Receptor (IGF1R), IGF1R (gene 3480) (P08069 whole entry, looked up): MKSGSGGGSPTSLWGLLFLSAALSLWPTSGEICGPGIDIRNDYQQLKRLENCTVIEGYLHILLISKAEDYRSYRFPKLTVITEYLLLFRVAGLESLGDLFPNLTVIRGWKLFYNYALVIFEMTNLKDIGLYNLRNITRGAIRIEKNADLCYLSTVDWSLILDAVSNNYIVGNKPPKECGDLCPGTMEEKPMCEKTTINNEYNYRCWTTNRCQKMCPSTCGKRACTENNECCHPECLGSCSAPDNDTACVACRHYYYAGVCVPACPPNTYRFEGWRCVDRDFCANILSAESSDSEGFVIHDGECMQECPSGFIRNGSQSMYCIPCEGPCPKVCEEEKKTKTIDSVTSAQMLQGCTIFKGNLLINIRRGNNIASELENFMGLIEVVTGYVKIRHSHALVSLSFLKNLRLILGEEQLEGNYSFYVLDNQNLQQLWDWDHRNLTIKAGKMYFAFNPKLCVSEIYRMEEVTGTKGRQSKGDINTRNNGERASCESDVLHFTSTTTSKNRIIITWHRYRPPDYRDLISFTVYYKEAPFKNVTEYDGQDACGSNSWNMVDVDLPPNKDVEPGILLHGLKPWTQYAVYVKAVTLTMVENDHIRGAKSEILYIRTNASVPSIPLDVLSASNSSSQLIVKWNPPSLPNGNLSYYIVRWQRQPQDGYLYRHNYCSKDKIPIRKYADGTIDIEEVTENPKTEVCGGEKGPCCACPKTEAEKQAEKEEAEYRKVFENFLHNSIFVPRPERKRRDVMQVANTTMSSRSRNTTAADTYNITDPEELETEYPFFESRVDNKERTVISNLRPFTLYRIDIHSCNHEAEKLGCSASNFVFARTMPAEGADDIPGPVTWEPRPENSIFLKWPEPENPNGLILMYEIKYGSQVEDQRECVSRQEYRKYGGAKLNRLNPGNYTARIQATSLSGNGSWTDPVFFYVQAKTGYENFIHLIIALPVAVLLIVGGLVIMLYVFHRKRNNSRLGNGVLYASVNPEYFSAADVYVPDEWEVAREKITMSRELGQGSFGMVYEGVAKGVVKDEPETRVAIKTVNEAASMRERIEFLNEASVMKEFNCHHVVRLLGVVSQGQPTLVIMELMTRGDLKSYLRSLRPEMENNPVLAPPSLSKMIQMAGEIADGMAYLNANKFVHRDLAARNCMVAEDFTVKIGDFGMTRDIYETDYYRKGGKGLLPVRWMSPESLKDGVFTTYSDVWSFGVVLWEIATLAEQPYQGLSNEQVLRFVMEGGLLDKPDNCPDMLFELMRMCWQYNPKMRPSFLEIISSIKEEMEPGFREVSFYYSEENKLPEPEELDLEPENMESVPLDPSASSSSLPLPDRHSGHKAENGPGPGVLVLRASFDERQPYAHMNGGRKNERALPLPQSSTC

The target in the assay is human Insulin-like Growth Factor 1 Receptor (IGF1R), IGF1R (gene 3480) (UniProt P08069). Kind of assay: NVS_ENZ_hIGF1R: NovaScreen (NVS) Enzymatic Assay for human Insulin-like Growth Factor 1 Receptor (IGF1R). The method, then:
NVS_ENZ_hIGF1R is a biochemical, single-readout assay that uses extracted gene-proteins in a cell-free assay. Measurements were taken 1 hour after chemical dosing in a 384-well plate.NVS_ENZ_hIGF1R is one of one assay component(s) measured or calculated from the NVS_ENZ_hIGF1R assay. It is designed to make measurements of enzyme activity, a form of enzyme reporter, as detected with fluorescence intensity signals by Fluorescence and electrophoretic mobility shift technology.Data from the assay component NVS_ENZ_hIGF1R was analyzed into 1 assay endpoint. This assay endpoint, NVS_ENZ_hIGF1R, was analyzed in the positive analysis fitting direction relative to DMSO as the negative control and baseline of activity. Using a type of enzyme reporter, loss-of-signal activity can be used to understand changes in the enzymatic activity as they relate to the gene IGF1R. Furthermore, this assay endpoint can be referred to as a primary readout, because this assay has produced multiple assay endpoints where this one serves a enzymatic activity function. To generalize the intended target to other relatable targets, this assay endpoint is annotated to the kinase intended target family, where the subfamily is receptor tyrosine kinase.
Binding assays used specific radioligands (tritiated, iodinated) with non-radioactive competitive displacement ligands in agonist or antagonist protocols (as indicated) and various reference compounds and inhibitors to titrate specific binding to receptors and transporters. Most enzyme assays (CYPs, kinases, phosphatases, proteases, HDACs) used recombinant protein and specific substrates (fluorescence mostly, some colorimetric and radioactive) and inhibitors, followed by a biochemical separation of substrate and product. All assays for the biochemical HTS were initially run in duplicate at a single concentration (10 uM for CYP450 assays and 25 uM for all others). Assay-chemical combinations meeting a pre-defined threshold (e.g., 30% inhibition and other criteria defined below) were then run in singleton concentration-response format with maximum concentration of 20 uM for CYPs and 50 uM for all others. Each assay was run with positive and negative controls, and concurrent controls on every plate. The follow-up (secondary) screen tested active chemical-pairs in concentration series, as well as a few additional assays not tested in the primary screen, some selected negative inactives, and several cases re-run in the concentration series for confirmatory purposes.
`Clc1cccc(Cl)c1`: the molecule was classed as inactive. With `CCC1(c2ccccc2)C(=O)N=C(O)NC1=O` (stereo unspecified), the call was inactive.

Take `O=C(N[C@H]1CN2CCC1CC2)c1ccc2c(c1)OCCO2`: the result was inactive.

Consider `CC(C)C(=O)OCC(C)(C)C(OC(=O)C(C)C)C(C)C` (stereo unspecified), for which the outcome was inactive.

On to `CN(C)[C@@H]1C(=O)C(C(N)=O)=C(O)[C@@]2(O)C(=O)C3=C(O)c4c(O)cccc4[C@@](C)(O)[C@H]3[C@H](O)[C@@H]12`, for which the AC50 is 39.4 µM (active). Regarding `CC(C)(C)c1cc(O)ccc1O`, the molecule was called inactive.
